Laboratory results published in paper PMC4336329 (PLoS ONE, 2015).
In all, about 310,000 compounds went through this assay and about 14,000 (4.5%) showed an effect of 50% or more. Effects have a minus sign here. For the sample, strong results were picked, then their nearest neighbours and some compounds at random.

The compounds below were run against human ether-à-go-go-related gene (hERG) potassium channel (human, UniProt Q12809) (assay: primary screen, population patch clamp on CHO cells stably expressing hERG; higher = less effect of the substance).
human ether-à-go-go-related gene (hERG) potassium channel, sequence (Q12809 whole entry, looked up): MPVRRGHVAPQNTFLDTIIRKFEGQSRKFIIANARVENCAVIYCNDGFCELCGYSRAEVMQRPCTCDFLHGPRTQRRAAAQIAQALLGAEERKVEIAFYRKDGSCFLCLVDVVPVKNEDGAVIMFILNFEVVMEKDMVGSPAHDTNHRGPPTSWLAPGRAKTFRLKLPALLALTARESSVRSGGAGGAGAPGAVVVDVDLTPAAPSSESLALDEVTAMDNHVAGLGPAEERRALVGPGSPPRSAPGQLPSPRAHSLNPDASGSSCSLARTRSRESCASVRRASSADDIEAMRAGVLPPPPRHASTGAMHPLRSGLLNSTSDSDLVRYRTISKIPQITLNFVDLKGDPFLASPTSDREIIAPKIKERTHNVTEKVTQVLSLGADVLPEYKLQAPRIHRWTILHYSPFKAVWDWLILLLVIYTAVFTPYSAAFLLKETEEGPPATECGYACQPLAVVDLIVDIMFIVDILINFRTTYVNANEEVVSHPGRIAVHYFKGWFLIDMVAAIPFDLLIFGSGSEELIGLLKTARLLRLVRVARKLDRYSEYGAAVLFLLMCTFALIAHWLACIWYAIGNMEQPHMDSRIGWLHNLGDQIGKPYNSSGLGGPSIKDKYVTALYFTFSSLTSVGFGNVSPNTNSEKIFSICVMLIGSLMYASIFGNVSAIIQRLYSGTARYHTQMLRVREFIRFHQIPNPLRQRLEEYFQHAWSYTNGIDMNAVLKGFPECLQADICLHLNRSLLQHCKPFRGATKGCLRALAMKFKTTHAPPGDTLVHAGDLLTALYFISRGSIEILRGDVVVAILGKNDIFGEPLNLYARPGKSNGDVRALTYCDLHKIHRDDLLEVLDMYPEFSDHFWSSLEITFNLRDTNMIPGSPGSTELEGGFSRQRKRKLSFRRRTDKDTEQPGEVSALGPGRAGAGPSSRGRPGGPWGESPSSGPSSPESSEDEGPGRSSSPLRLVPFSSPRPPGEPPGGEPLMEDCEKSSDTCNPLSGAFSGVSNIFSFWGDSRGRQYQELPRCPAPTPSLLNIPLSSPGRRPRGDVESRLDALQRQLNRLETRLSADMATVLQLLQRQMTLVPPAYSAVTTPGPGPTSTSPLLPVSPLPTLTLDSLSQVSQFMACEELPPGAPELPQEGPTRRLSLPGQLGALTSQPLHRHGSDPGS
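Note: peak tail current of the secondary pulse compared with the same well before compound.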

| Structure (SMILES) | hERG current change (%, negative = inhibition) at 10uM |
| --- | --- |
| COc1ccc(C(Nc2cccc([N+](=O)[O-])c2)P(=O)(OC(C)C)OC(C)C)cc1 (centres unmarked) | -31.5% |
| O=c1c2ccccc2nc(N2CCCC2)n1-c1ccc(Cl)cc1 | -3.18% |
| CCC(=O)NCc1ccc(-c2nc3ncccc3o2)cc1 | 13% |
| Cc1ccc(CCN2CC(C(=O)NCCc3ccccc3)CC2=O)cc1 (centres unmarked) | -3.16% |
| COc1ccccc1OC[C@H](O)CO | 24% |
| CCN(C(=O)CN1CCOCC1)c1c(N)n(Cc2ccccc2)c(=O)[nH]c1=O | 22.2% |
| C/C(=N\Nc1ncc(Cl)cc1Cl)c1ccc(C#N)cc1 | -4.88% |
| CCCCC(NC(C)=O)c1nc2ccccc2[nH]1 (centres unmarked) | 23.1% |
| CCOc1ccc(NC(=O)CSc2nnc(C)n2Cc2ccccc2)cc1 | -16.4% |
| O=C1CC2(CCCC2)Oc2ccccc21 | 3.39% |
| COc1cccc(NC(=O)c2ccc(S(=O)(=O)NCc3cccnc3)cc2)c1 | -0.62% |
| CNc1c([N+](=O)[O-])cnn1-c1ccc(C)cc1 | -2.24% |
| COc1ccc(-c2[nH]ncc2/C=N/NC(=O)c2ccncc2)c(OC)c1 | 13.8% |
| Cc1cc(C=C2C(=O)c3ccccc3C2=O)c(C)n1-c1ccc(C(=O)O)cc1 | 1.68% |
| CCN(Cc1cc2ccccc2[nH]c1=O)C(=O)c1cccc([N+](=O)[O-])c1 | -21.8% |
| CNC(=O)/C(=C\C=C\c1ccccc1)NC(=O)c1ccc([N+](=O)[O-])cc1 | -77.6% |
| COC(=O)CSc1ncnc2c1sc1nc3c(cc12)COC(C)(C)C3 | 23.5% |
| CCCCCCCNC(=O)C1(CC2CC(c3cccc(Br)c3)=NO2)CCN(C(=O)c2ccccc2)CC1 (centres unmarked) | -71% |
| c1ccc2c(c1)[nH]c1c(N3CCCC3)ncnc12 | -15.2% |
| CCOC(=O)c1c(NC(=O)CCS(=O)(=O)c2ccccc2)sc2c1CC(C)(C)NC2(C)C | -44.9% |

| Structure (SMILES) | hERG current change (%, negative = inhibition) at 10uM |
| --- | --- |
| CCOC(=O)c1cc2c(=O)n3ccccc3nc2n(C(C)C)c1=NC(=O)c1c(-c2ccccc2Cl)noc1C | 24.3% |
| Cc1ccc2nc(CSc3nnc(Nc4ccccc4C)s3)cc(=O)n2c1 | -43% |
| CCOc1ccc(NS(=O)(=O)c2ccc(Cl)c(C(=O)N(C)Cc3cccnc3)c2)cc1 | -25.9% |
| N#Cc1ccc(OCC(=O)N2CCN(S(=O)(=O)c3ccc(Cl)s3)CC2)cc1 | -69.5% |
| CSCCCNC(=S)Nc1cccc(S(=O)(=O)NC2=NCCC2)c1 | 32.8% |
| N/C(=N\OC(=O)COc1ccc2ccccc2c1Br)c1ccncc1 | 5.98% |
| Cc1nn(C)c(C)c1NC(=O)c1cnn2c(C(F)F)cc(-c3ccccc3)nc12 | 40.4% |
| O=[N+]([O-])c1ccc(N2CCN(c3ccccc3Cl)CC2)cn1 | -34.3% |
| C/C=C/c1ccc(OCCCCOc2ccccc2C(C)=O)c(OC)c1 | -12.1% |
| O=C(CN1C(=O)S/C(=C\c2ccccc2Cl)C1=O)NCCCn1ccnc1 | -44.5% |
| CC(C)CCN(C(=O)c1ccc(N2CCCC2=O)cc1)c1c(N)n(Cc2ccccc2)c(=O)[nH]c1=O | 12.2% |
| COc1ccccc1N(C)S(=O)(=O)c1ccc(C(=O)NCC2CCCCC2)cc1 | -3.05% |
| COC(=O)NNC(=O)c1ccccc1C | -11.7% |
| O=C(Cn1cncn1)N/N=C/c1cccc2ccccc12 | -4.06% |
| CCCC(=O)Nc1sc2c(c1C#N)CCCCC2 | -50.6% |
| Cc1ccc(NC(=O)c2cc([N+](=O)[O-])ccc2N2CCCC2)cc1 | -0.291% |
| CCN(CC)S(=O)(=O)c1cc(NC(=O)C2CCN(c3ncnc4sc(C)c(C)c34)CC2)ccc1Cl | 23.3% |
| O=C(CCSc1ccccc1)Nc1ncccn1 | 14.9% |
| O=C(CSc1nc(Nc2ccccc2)nc(N2CCOCC2)n1)N1CCc2ccccc21 | -1.62% |
| O=C(C1CCC(=O)N(C2CCCC2)C1)N1CCC(Oc2ccccc2Cl)CC1 (centres unmarked) | -62.1% |

| Structure (SMILES) | hERG current change (%, negative = inhibition) at 10uM |
| --- | --- |
| CCOC(=O)Cc1csc(NC(=O)Cc2ccc(C)cc2)n1 | -18% |
| CCOc1ccc(CN2CCCC(N3CCN(c4ccc(OC)cc4)CC3)C2)cc1 (centres unmarked) | -64% |
| CCN(Cc1ccccc1)C(=O)c1cccc(S(=O)(=O)N2CCN(c3ccccc3)CC2)c1 | -15.8% |
| O=C(Nc1nc2ccccc2s1)C1CC(=O)N(c2ccccc2)C1 (centres unmarked) | -11.2% |
| CCCCCCCNC(=O)C1(CC2CC(c3ccc(Cl)cc3)=NO2)CCNCC1 (centres unmarked) | -63.1% |
| Cc1ccc(N/N=C/c2ccncc2)cc1.Cl | 4.03% |
| CC(C)(C)c1ccc(NC(=O)N2CCN(c3ccc([N+](=O)[O-])cn3)CC2)cc1 | -9.81% |
| Cc1cc(NC(=S)N(CCN2CCCCC2)Cc2ccco2)ccc1Cl | -55.3% |
| COc1ccc(-c2csc(NC(=O)c3cccc(N4C(=O)CCC4=O)c3)n2)cc1OC | -1.68% |
| O=C(Nc1cc(F)ccc1F)C1CCCN(c2ncnc3c2nc2n3CCCCC2)C1 (centres unmarked) | -59.5% |
| CCOC(=O)c1[nH]cnc1C(=O)Nc1ccc(C)cc1 | 11.6% |
| CCC1CCCCN1C(=O)c1ccc(OC2CCN(C(=O)COC)CC2)cc1 (centres unmarked) | 6.08% |
| Br.COc1ccc(C2=CSC3=NCCN23)cc1F | -13.9% |
| O=P(O)(CCc1ccccc1)CN1CCCCC1 | 10.9% |
| COC(=O)c1ccc(CN2CCC(n3nccc3NC(=O)C3CCCC3)CC2)cc1 | -67.7% |
| CN1/C(=C/C(=O)c2nc(S(C)(=O)=O)ncc2Cl)C(C)(C)c2ccccc21 | -29.9% |
| O=S(=O)(c1cccc(COc2c(Cl)cccc2Cl)c1)N1CCOCC1 | -12% |
| COc1ccc(N2CC(C(=O)N3CCN(Cc4ccc5c(c4)OCO5)CC3)CC2=O)cc1 (centres unmarked) | -19% |
| COc1cccc(C2=CC(=O)C[C@H](c3ccc(Cl)cc3)C2)c1 | 15.4% |
